Measurements as given in PubChem BioAssay (NCATS).
Inconclusive results are not listed. Entries that show only a call come without a potency. Active and inactive are the calls of the source. Unless noted, the call rests on the fitted dose curve. Peptide text beside a SMILES is read from it.

Tested on: not listed separately
Assay: qHTS for Inhibitors of the Functional Ribonucleoprotein Complex (vRNP) of Lymphocytic Choriomeningitis Arenaviruses (LCMV): Viability assay - alamar blue signal for LCMV Primary Screen (AID 1347085; calls by dose curve; tested in HEK293 reporter line; further: nearly all actives have a fitted effect of over 80% in size)
Conditions: alamar blue viability counter-screen, LCMV vRNP screen cells; series mostly up to 57.5 µM

| SMILES | Potency |
| --- | --- |
| N[C@H](Cc1c[nH]c2ccccc12)C(=O)O | inactive |
| CCn1cc(C(=O)O)c(=O)c2cc(F)c(N3CCN(C)CC3)cc21 | inactive |
| CCN[C@H]1C[C@H](C)S(=O)(=O)c2sc(S(N)(=O)=O)cc21 | inactive |
| CC(C)Cc1ccc(C(C)C(=O)OCc2ccccn2)cc1 (stereo not drawn) | inactive |
| CCC(=O)Nc1ccc(O)cc1 | inactive |
| CCN(CC)CC1CCCCN1CC(=O)N1c2ccccc2C(=O)Nc2cccnc21 (stereo not drawn) | inactive |
| CC(=O)O[C@]1(C(C)=O)CC[C@H]2[C@@H]3C=C(Cl)C4=CC(=O)CC[C@]4(C)[C@H]3CC[C@@]21C | inactive |
| O=C(O)c1cccnc1Nc1cccc(C(F)(F)F)c1 | inactive |
| CCCCC1C(=O)N(c2ccccc2)N(c2ccc(O)cc2)C1=O (stereo not drawn) | inactive |
| Cc1ccc(O)c(-n2nc3ccccc3n2)c1 | inactive |
| CN1CCC(=C2c3ccccc3Sc3ccccc32)CC1 | inactive |
| NC(=O)NNc1ccccc1 | inactive |
| CN1CCN(c2c(F)cc3c(=O)c(C(=O)O)cn(CCF)c3c2F)CC1 | inactive |
| c1cc(CN2CCCCC2)cc(OCCCNc2nc3ccccc3s2)c1 | inactive |
| CCCCN(CCCC)CC(O)c1cc(Cl)cc2c1-c1ccc(Cl)cc1/C2=C/c1ccc(Cl)cc1 (stereo not drawn) | inactive |
| CC(=O)N[C@@H](CO)C(=O)N[C@@H](CC(=O)O)C(=O)N[C@@H](CCCCN)C(=O)N1CCC[C@H]1C(=O)O (Ac-SDKP-OH) | inactive |
| CN(C)C(=O)Nc1ccc(Cl)c(Cl)c1 | inactive |
| Cc1c(C)c2c(c(C)c1OC(=O)CCC(=O)OCCO)CC[C@@](C)(CCC[C@H](C)CCC[C@H](C)CCCC(C)C)O2 | inactive |
| CC(C)NC(=O)c1ccc(C=O)cc1 | inactive |
| CCC(C)(C)c1ccc(CC(C)CN2C[C@@H](C)O[C@@H](C)C2)cc1 (stereo partly drawn) | inactive |

| SMILES | Potency |
| --- | --- |
| CC(=O)Nc1ccn(C2COC(COC(=O)c3ccccc3)O2)c(=O)n1 (stereo not drawn) | inactive |
| CCN(CC)C(=O)N1CCN(C)CC1 | inactive |
| O=C(CCC1CCN(Cc2ccccc2)CC1)c1ccc2c(c1)NCCCC2 | inactive |
| O=C(O)/C=C/c1ccc(Cn2ccnc2)cc1 | inactive |
| CC1(C)OC[C@@H](COC(=O)CCc2ccc(OC[C@@H](O)CNCCNC(=O)N3CCOCC3)cc2)O1 | inactive |
| Clc1ccc(C(Cn2ccnc2)OCc2ccsc2Cl)c(Cl)c1 (stereo not drawn) | inactive |
| Cc1cc(=O)oc2cc(O)ccc12 | inactive |
| Cc1cccc(C)c1NC(=O)C(C)N (stereo not drawn) | inactive |
| CCCOc1ccccc1-c1nc2n[nH]nc2c(=O)[nH]1 | inactive |
| COCCc1ccc(OCC2CO2)cc1 (stereo not drawn) | inactive |
| CC[C@H](c1ccc(O)cc1)[C@@H](CC)c1ccc(O)cc1 | inactive |
| CCC1Nc2cc(Cl)c(S(N)(=O)=O)cc2S(=O)(=O)N1 (stereo not drawn) | inactive |
| OC[C@@H](O)[C@H](O)[C@H](O)[C@@H](O)CO | inactive |
| NCc1ccccc1Sc1ccccc1CO | inactive |
| CO/N=C(\C(=O)O)c1csc(NC(=O)CCl)n1 | inactive |
| CCOC(=O)c1c(N)sc2c1CCN(Cc1ccccc1)C2 | inactive |
| CCc1nnc(NS(=O)(=O)c2ccc(N)cc2)s1 | inactive |
| CC1CCCCN1CCCOC(=O)c1ccc(OC2CCCCC2)cc1 (stereo not drawn) | inactive |
| O=C(O)Cc1ccc2c(c1)C(=O)c1ccccc1CO2 | inactive |

Target: Nucleoprotein (Lymphocytic choriomeningitis virus (strain Armstrong)) (UniProt P09992)
Sequence (P09992 whole entry, looked up): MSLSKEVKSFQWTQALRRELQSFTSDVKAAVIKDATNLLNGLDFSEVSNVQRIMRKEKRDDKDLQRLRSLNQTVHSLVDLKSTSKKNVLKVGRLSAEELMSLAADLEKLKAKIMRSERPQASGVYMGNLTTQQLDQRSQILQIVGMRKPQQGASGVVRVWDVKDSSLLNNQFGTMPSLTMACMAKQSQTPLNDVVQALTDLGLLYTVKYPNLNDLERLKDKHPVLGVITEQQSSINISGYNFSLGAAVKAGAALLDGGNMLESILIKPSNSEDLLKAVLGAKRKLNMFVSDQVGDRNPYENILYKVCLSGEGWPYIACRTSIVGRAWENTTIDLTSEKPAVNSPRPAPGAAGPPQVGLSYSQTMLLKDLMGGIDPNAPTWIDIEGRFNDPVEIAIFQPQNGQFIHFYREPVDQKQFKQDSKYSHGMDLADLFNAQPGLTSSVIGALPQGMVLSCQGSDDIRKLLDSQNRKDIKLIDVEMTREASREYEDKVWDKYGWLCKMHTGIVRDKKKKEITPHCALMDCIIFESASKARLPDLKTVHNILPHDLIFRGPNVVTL
Assay: qHTS for Inhibitors of the Functional Ribonucleoprotein Complex (vRNP) of Lymphocytic Choriomeningitis Arenaviruses (LCMV): LCMV Primary Screen - GLuc reporter signal (AID 1347086); further: nearly all actives have a fitted effect of over 70% in size
Conditions: LCMV minigenome vRNP cell assay, Gaussia luciferase reporter; series mostly up to 57.5 µM

| SMILES | Potency |
| --- | --- |
| N[C@H](Cc1c[nH]c2ccccc12)C(=O)O | inactive |
| CCn1cc(C(=O)O)c(=O)c2cc(F)c(N3CCN(C)CC3)cc21 | inactive |
| CCN[C@H]1C[C@H](C)S(=O)(=O)c2sc(S(N)(=O)=O)cc21 | inactive |
| CC(C)Cc1ccc(C(C)C(=O)OCc2ccccn2)cc1 (stereo not drawn) | inactive |
| CCC(=O)Nc1ccc(O)cc1 | inactive |
| CCN(CC)CC1CCCCN1CC(=O)N1c2ccccc2C(=O)Nc2cccnc21 (stereo not drawn) | inactive |
| CC(=O)O[C@]1(C(C)=O)CC[C@H]2[C@@H]3C=C(Cl)C4=CC(=O)CC[C@]4(C)[C@H]3CC[C@@]21C | inactive |
| O=C(O)c1cccnc1Nc1cccc(C(F)(F)F)c1 | inactive |
| CCCCC1C(=O)N(c2ccccc2)N(c2ccc(O)cc2)C1=O (stereo not drawn) | inactive |
| Cc1ccc(O)c(-n2nc3ccccc3n2)c1 | inactive |
| CN1CCC(=C2c3ccccc3Sc3ccccc32)CC1 | inactive |
| NC(=O)NNc1ccccc1 | inactive |
| CN1CCN(c2c(F)cc3c(=O)c(C(=O)O)cn(CCF)c3c2F)CC1 | inactive |
| c1cc(CN2CCCCC2)cc(OCCCNc2nc3ccccc3s2)c1 | inactive |
| CCCCN(CCCC)CC(O)c1cc(Cl)cc2c1-c1ccc(Cl)cc1/C2=C/c1ccc(Cl)cc1 (stereo not drawn) | inactive |
| CC(=O)N[C@@H](CO)C(=O)N[C@@H](CC(=O)O)C(=O)N[C@@H](CCCCN)C(=O)N1CCC[C@H]1C(=O)O (Ac-SDKP-OH) | inactive |
| CN(C)C(=O)Nc1ccc(Cl)c(Cl)c1 | inactive |
| Cc1c(C)c2c(c(C)c1OC(=O)CCC(=O)OCCO)CC[C@@](C)(CCC[C@H](C)CCC[C@H](C)CCCC(C)C)O2 | inactive |
| CC(C)NC(=O)c1ccc(C=O)cc1 | inactive |
| CCC(C)(C)c1ccc(CC(C)CN2C[C@@H](C)O[C@@H](C)C2)cc1 (stereo partly drawn) | inactive |

| SMILES | Potency |
| --- | --- |
| CC(=O)Nc1ccn(C2COC(COC(=O)c3ccccc3)O2)c(=O)n1 (stereo not drawn) | inactive |
| CCN(CC)C(=O)N1CCN(C)CC1 | inactive |
| O=C(CCC1CCN(Cc2ccccc2)CC1)c1ccc2c(c1)NCCCC2 | inactive |
| O=C(O)/C=C/c1ccc(Cn2ccnc2)cc1 | inactive |
| CC1(C)OC[C@@H](COC(=O)CCc2ccc(OC[C@@H](O)CNCCNC(=O)N3CCOCC3)cc2)O1 | inactive |
| Clc1ccc(C(Cn2ccnc2)OCc2ccsc2Cl)c(Cl)c1 (stereo not drawn) | inactive |
| Cc1cc(=O)oc2cc(O)ccc12 | inactive |
| Cc1cccc(C)c1NC(=O)C(C)N (stereo not drawn) | inactive |
| CCCOc1ccccc1-c1nc2n[nH]nc2c(=O)[nH]1 | inactive |
| COCCc1ccc(OCC2CO2)cc1 (stereo not drawn) | inactive |
| CC[C@H](c1ccc(O)cc1)[C@@H](CC)c1ccc(O)cc1 | inactive |
| CCC1Nc2cc(Cl)c(S(N)(=O)=O)cc2S(=O)(=O)N1 (stereo not drawn) | inactive |
| OC[C@@H](O)[C@H](O)[C@H](O)[C@@H](O)CO | inactive |
| NCc1ccccc1Sc1ccccc1CO | inactive |
| CO/N=C(\C(=O)O)c1csc(NC(=O)CCl)n1 | inactive |
| CCOC(=O)c1c(N)sc2c1CCN(Cc1ccccc1)C2 | inactive |
| CCc1nnc(NS(=O)(=O)c2ccc(N)cc2)s1 | inactive |
| CC1CCCCN1CCCOC(=O)c1ccc(OC2CCCCC2)cc1 (stereo not drawn) | inactive |
| O=C(O)Cc1ccc2c(c1)C(=O)c1ccccc1CO2 | inactive |
